In PubChem BioAssay AID1159580 (chemical genetic matrix, 2015):
Several values for one entry are separate records, joined by “and”; a condition that tells them apart may be missing. Equal entries are not always repeated. Out of some 5,500 compounds screened, about 2,000 (36%) were called active. Another 18% or so got no clear call; they are omitted. No stated cut-off is given here; in the data, active means normalized growth mostly below about 0.91 (no sharp cut-off); inconclusive means no clear call, values can overlap the other calls; inactive means mostly above about 0.92. This is one part of the list.

Assay: chemical genetic growth profiling, strain panel (AID 1159580);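 further: tested at 20 µM; growth read once vehicle control cultures reached saturation at 30 °C; 1 = growth at the plate median or of vehicle wells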
Conditions: growth OD

Measured: normalized growth

CCN(CC)CCCC(C)Nc1ccnc2cc(Cl)ccc12 (stereo not drawn)
inactive: S. cerevisiae deletion strains, locus YJR075W, strain HOC1, stronger effect = lower value 1.03 and 1.01 | S. cerevisiae deletion strains, locus YKL009W, strain mrt4, stronger effect = lower value 1.03 | S. cerevisiae deletion strains, locus YKL068W, stronger effect = lower value 1.01 | S. cerevisiae deletion strains, locus YKL085W, strain MDH1 (second series), stronger effect = lower value 0.998 | S. cerevisiae deletion strains, locus YKL085W, strain MDH1, stronger effect = lower value 0.998 | S. cerevisiae deletion strains, locus YKL160W, strain elf1, stronger effect = lower value 1.03 | S. cerevisiae deletion strains, locus YKR001C, strain vps1, stronger effect = lower value 1.01 | S. cerevisiae deletion strains, locus YKR026C, strain gcn3, stronger effect = lower value 1.03 | S. cerevisiae deletion strains, locus YKR091W, strain srl3, stronger effect = lower value 1.02 | S. cerevisiae deletion strains, locus YLL001W, strain dnm1, stronger effect = lower value 1.02 | S. cerevisiae deletion strains, locus YLL026W, stronger effect = lower value 1.01 | S. cerevisiae deletion strains, locus YLL041C, strain sdh2, stronger effect = lower value 1.02 | S. cerevisiae deletion strains, locus YLR027C, strain aat2, stronger effect = lower value 1.01 | S. cerevisiae deletion strains, locus YLR039C, strain RIC1, stronger effect = lower value 1.04 | S. cerevisiae deletion strains, locus YLR058C, strain SHM2, stronger effect = lower value 1.03 | S. cerevisiae deletion strains, locus YLR102C, strain apc9, stronger effect = lower value 1 | S. cerevisiae deletion strains, locus YLR113W, strain HOG1, stronger effect = lower value 0.947 | S. cerevisiae deletion strains, locus YLR221C, strain rsa3, stronger effect = lower value 1.03 | S. cerevisiae deletion strains, locus YLR258W, strain gsy2, stronger effect = lower value 1.01 | S. cerevisiae deletion strains, locus YLR262C, strain YPT6 (second series), stronger effect = lower value 1.01 | S. cerevisiae deletion strains, locus YLR262C, strain YPT6, stronger effect = lower value 1.01 | S. cerevisiae deletion strains, locus YLR268W, strain sec22, stronger effect = lower value 0.998 | S. cerevisiae deletion strains, locus YLR320W, strain mms22, stronger effect = lower value 1.01 | S. cerevisiae deletion strains, locus YLR330W, strain CHS5, stronger effect = lower value 1.02 | S. cerevisiae deletion strains, locus YLR342W, strain FKS1 (second series), stronger effect = lower value 1.03 | S. cerevisiae deletion strains, locus YLR342W, strain FKS1, stronger effect = lower value 1.03 | S. cerevisiae deletion strains, locus YLR357W, strain rsc2, stronger effect = lower value 1.05 | S. cerevisiae deletion strains, locus YLR370C, strain arc18, stronger effect = lower value 1.02 | S. cerevisiae deletion strains, locus YLR371W, strain rom2, stronger effect = lower value 1.02 | S. cerevisiae deletion strains, locus YLR384C, strain iki3, stronger effect = lower value 1.03 | S. cerevisiae deletion strains, locus YLR418C, strain cdc73, stronger effect = lower value 1.07 | S. cerevisiae deletion strains, locus YML016C, strain PPZ1, stronger effect = lower value 1.01 | S. cerevisiae deletion strains, locus YML032C, strain rad52, stronger effect = lower value 0.996 | S. cerevisiae deletion strains, locus YML120C, strain ndi1, stronger effect = lower value 1.01 | S. cerevisiae deletion strains, locus YML124C, strain tub3, stronger effect = lower value 1 | S. cerevisiae deletion strains, locus YMR058W, strain fet3, stronger effect = lower value 1 | S. cerevisiae deletion strains, locus YMR078C, strain ctf18, stronger effect = lower value 1.02 | S. cerevisiae deletion strains, locus YMR125W, strain sto1, stronger effect = lower value 1.03 | S. cerevisiae deletion strains, locus YMR129W, stronger effect = lower value 1.02 | S. cerevisiae deletion strains, locus YMR205C, strain PFK2, stronger effect = lower value 1.04 | S. cerevisiae deletion strains, locus YMR223W, strain ubp8, stronger effect = lower value 1.03 | S. cerevisiae deletion strains, locus YMR231W, strain pep5, stronger effect = lower value 1.02 | S. cerevisiae deletion strains, locus YMR307W, strain GAS1, stronger effect = lower value 1.04 | S. cerevisiae deletion strains, locus YNL067W, strain RPL9B, stronger effect = lower value 1.03 | S. cerevisiae deletion strains, locus YNL071W, strain lat1, stronger effect = lower value 1 | S. cerevisiae deletion strains, locus YNL128W, strain TEP1, stronger effect = lower value 1.04 | S. cerevisiae deletion strains, locus YNL153C, strain GIM3, stronger effect = lower value 1.04 | S. cerevisiae deletion strains, locus YNL175C, strain NOP13, stronger effect = lower value 1.01 | S. cerevisiae deletion strains, locus YNL183C, strain NPR1, stronger effect = lower value 0.918 | S. cerevisiae deletion strains, locus YNL197C, strain WHI3, stronger effect = lower value 0.99 | S. cerevisiae deletion strains, locus YNL209W, strain ssb2, stronger effect = lower value 1.01 | S. cerevisiae deletion strains, locus YNL224C, strain SQS1, stronger effect = lower value 1 | S. cerevisiae deletion strains, locus YNL233W, strain BNI4, stronger effect = lower value 1.03 | S. cerevisiae deletion strains, locus YNL248C, strain rpa49, stronger effect = lower value 1.04 | S. cerevisiae deletion strains, locus YNL250W, strain rad50, stronger effect = lower value 1.02 | S. cerevisiae deletion strains, locus YNL271C, strain bni1, stronger effect = lower value 1.01 | S. cerevisiae deletion strains, locus YNL298W, strain CLA4, stronger effect = lower value 1.01 | S. cerevisiae deletion strains, locus YNL307C, strain MCK1, stronger effect = lower value 1.02 | S. cerevisiae deletion strains, locus YNL322C, strain KRE1 (second series), stronger effect = lower value 1.05 | S. cerevisiae deletion strains, locus YNR049C, strain mso1, stronger effect = lower value 1.02 | S. cerevisiae deletion strains, locus YNR052C, strain pop2, stronger effect = lower value 1.01 | S. cerevisiae deletion strains, locus YOL006C, strain TOP1, stronger effect = lower value 1.14 | S. cerevisiae deletion strains, locus YOL012C, strain htz1 2.16 | S. cerevisiae deletion strains, locus YOL147C, strain pex11, stronger effect = lower value 1 | S. cerevisiae deletion strains, locus YOR001W, strain rrp6, stronger effect = lower value 1.03 | S. cerevisiae deletion strains, locus YOR061W, strain CKA2, stronger effect = lower value 1.01 | S. cerevisiae deletion strains, locus YOR069W, strain VPS5, stronger effect = lower value 1.01 | S. cerevisiae deletion strains, locus YOR070C, strain gyp1, stronger effect = lower value 1.02 | S. cerevisiae deletion strains, locus YOR080W, strain dia2, stronger effect = lower value 1.06 | S. cerevisiae deletion strains, locus YOR083W, strain WHI5 (second series), stronger effect = lower value 0.986 | S. cerevisiae deletion strains, locus YOR083W, strain WHI5, stronger effect = lower value 1.02 | S. cerevisiae deletion strains, locus YOR106W, strain vam3, stronger effect = lower value 1.03 | S. cerevisiae deletion strains, locus YOR136W, strain idh2, stronger effect = lower value 1.01 | S. cerevisiae deletion strains, locus YOR144C, strain elg1, stronger effect = lower value 0.993 | S. cerevisiae deletion strains, locus YOR184W, strain ser1, stronger effect = lower value 1.03 | S. cerevisiae deletion strains, locus YOR231W, strain MKK1, stronger effect = lower value 0.953 | S. cerevisiae deletion strains, locus YOR265W, strain rbl2, stronger effect = lower value 1.02 | S. cerevisiae deletion strains, locus YOR270C, strain vph1, stronger effect = lower value 1.01 | S. cerevisiae deletion strains, locus YOR290C, strain snf2, stronger effect = lower value 1.01 | S. cerevisiae deletion strains, locus YOR316C, strain cot1, stronger effect = lower value 1.01 | S. cerevisiae deletion strains, locus YPL051W, strain arl3, stronger effect = lower value 1.02 | S. cerevisiae deletion strains, locus YPL055C, strain LGE1, stronger effect = lower value 1.03 and 1.01 | S. cerevisiae deletion strains, locus YPL078C, strain atp4, stronger effect = lower value 1.02 | S. cerevisiae deletion strains, locus YPL106C, strain sse1, stronger effect = lower value 1.05 | S. cerevisiae deletion strains, locus YPL240C, strain hsp82, stronger effect = lower value 1.02 | S. cerevisiae deletion strains, locus YPL241C, strain CIN2, stronger effect = lower value 1.01 | S. cerevisiae deletion strains, locus YPL256C, strain CLN2, stronger effect = lower value 0.945 | S. cerevisiae deletion strains, locus YPR119W, strain clb2, stronger effect = lower value 1.01 | S. cerevisiae deletion strains, locus YPR141C, strain kar3, stronger effect = lower value 1.01 | S. cerevisiae deletion strains, locus YPR163C, strain tif3, stronger effect = lower value 0.999 | S. cerevisiae deletion strains, locus YPR167C, strain met16, stronger effect = lower value 1.01 | S. cerevisiae deletion strains, strain wtn01, stronger effect = lower value 1.03 | S. cerevisiae strains, strain wild type, stronger effect = lower value 1.01
